Measurements as given in PubChem BioAssay (Tox21).
Values joined by “and” are separate entries in the source; they are usually repeats but may differ in a detail not shown here. Equal values may be shown once. Results filed as inconclusive are left out. The source holds several records for some structures; these can differ, active in one and inactive in another. Active and inactive are the calls of the source. Unless noted, the call rests on the fitted dose curve; in most records, active means well fitted curve in the direction sought with a large enough effect in the repeat runs; inconclusive means weak or mixed curves; inactive means no such curve, though single readings can be large; an effect the other way counts as inactive or inconclusive.

Legend:
[1] = qHTS assay to identify small molecule agonists of the androgen receptor (AR) signaling pathway in the presence of an antagonist - cell viability counter screen (AID 1259379); further: nearly all actives have a fitted effect of over 25% in size; further: potency means the concentration at half of the fitted maximal effect;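 on activity change, negative = cytotoxicity: MDA-kb2 human breast cancer cells carrying an MMTV luciferase reporter; series mostly up to about 92 µM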
In short: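 Cytotoxicity is assessed by CellTiter-Fluor in MDA-kb2 cells carrying an MMTV-driven luciferase reporter. Cells receive 3.0uM nilutamide plus compounds at 15 concentrations and incubate 16 hr at 37C without CO2 before fluorescence reading.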

[2] = qHTS assay to identify small molecule agonists of the estrogen receptor beta (ER-beta) signaling pathway - cell viability counter screen (AID 1259380); further: nearly all actives have a fitted effect of over 30% in size; further: potency means the concentration at half of the fitted maximal effect
In short: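 Cytotoxicity is measured in parallel with the reporter screen: after 16 hr compound exposure at 37C and a 2 hr LiveBLAzer step, CellTiter-Glo is added to the same ER-beta-UAS-bla HEK293T wells and luminescence read after 30 min.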

[3] = biological target: Androgen receptor (Homo sapiens) (UniProt P10275); test: qHTS assay to identify small molecule agonists of the androgen receptor (AR) signaling pathway in the presence of an antagonist (AID 1259381; calls by dose curve; further: nearly all actives have a fitted effect of over 15% in size; further: potency means the concentration at half of the fitted maximal effect)
Androgen receptor (Homo sapiens), sequence (P10275 whole entry, looked up): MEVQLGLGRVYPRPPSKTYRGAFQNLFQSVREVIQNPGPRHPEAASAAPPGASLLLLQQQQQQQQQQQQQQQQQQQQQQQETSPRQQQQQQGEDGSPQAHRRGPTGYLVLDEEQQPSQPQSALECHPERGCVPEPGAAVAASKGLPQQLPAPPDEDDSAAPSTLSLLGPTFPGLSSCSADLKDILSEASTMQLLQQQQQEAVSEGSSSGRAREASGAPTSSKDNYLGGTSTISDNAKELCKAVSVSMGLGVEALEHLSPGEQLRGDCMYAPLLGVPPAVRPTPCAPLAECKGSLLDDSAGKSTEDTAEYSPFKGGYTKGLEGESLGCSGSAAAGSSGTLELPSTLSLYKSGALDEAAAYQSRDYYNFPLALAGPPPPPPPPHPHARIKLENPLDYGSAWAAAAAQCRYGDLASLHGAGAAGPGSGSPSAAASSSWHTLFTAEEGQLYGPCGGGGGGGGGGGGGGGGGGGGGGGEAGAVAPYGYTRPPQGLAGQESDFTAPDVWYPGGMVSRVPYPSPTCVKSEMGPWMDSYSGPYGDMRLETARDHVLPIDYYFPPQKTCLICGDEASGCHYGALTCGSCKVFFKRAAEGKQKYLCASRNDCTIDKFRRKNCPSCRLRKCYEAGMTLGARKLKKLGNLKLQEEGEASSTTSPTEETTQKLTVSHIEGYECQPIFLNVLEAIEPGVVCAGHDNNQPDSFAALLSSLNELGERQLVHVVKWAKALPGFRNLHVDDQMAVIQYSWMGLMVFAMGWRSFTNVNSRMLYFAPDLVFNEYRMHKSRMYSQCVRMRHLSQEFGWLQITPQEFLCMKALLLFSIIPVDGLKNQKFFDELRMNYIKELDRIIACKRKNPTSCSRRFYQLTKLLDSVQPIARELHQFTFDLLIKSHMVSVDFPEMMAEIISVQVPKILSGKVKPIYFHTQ
In short: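 Agonist-mode confirmation screen: human MDA-kb2 cells stably expressing luciferase under an MMTV promoter bearing AR and GR response elements, co-treated with 3.0uM nilutamide (final). Luminescence measured after 16hr compound incubation.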

[4] = qHTS assay to identify small molecule antagonists of the estrogen receptor beta (ER-beta) signaling pathway - cell viability counter screen (AID 1259382); further: nearly all actives have a fitted effect of over 55% in size; further: potency means the concentration at half of the fitted maximal effect;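 on activity change, negative = cytotoxicity: HEK293T cells carrying ER-beta-UAS-bla reporter stimulated with estradiol; series mostly up to about 92 µM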
In short: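 Cytotoxicity counter screen multiplexed with the beta-lactamase antagonist assay: GripTite HEK293T ER-beta-bla cells were treated 16 hr with test chemicals in the presence of 1nM 17-beta-estradiol, and viability was measured by CellTiter-Glo.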

[5] = biological target: Estrogen receptor (Homo sapiens) (UniProt P03372); test: qHTS assay to identify small molecule agonists of the estrogen receptor alpha (ER-alpha) signaling pathway in the presence of an antagonist (AID 1259383; calls by dose curve; further: top concentration of the series differs between compounds; nearly all actives have a fitted effect of over 15% in size)
Estrogen receptor (Homo sapiens), sequence (P03372 whole entry, looked up): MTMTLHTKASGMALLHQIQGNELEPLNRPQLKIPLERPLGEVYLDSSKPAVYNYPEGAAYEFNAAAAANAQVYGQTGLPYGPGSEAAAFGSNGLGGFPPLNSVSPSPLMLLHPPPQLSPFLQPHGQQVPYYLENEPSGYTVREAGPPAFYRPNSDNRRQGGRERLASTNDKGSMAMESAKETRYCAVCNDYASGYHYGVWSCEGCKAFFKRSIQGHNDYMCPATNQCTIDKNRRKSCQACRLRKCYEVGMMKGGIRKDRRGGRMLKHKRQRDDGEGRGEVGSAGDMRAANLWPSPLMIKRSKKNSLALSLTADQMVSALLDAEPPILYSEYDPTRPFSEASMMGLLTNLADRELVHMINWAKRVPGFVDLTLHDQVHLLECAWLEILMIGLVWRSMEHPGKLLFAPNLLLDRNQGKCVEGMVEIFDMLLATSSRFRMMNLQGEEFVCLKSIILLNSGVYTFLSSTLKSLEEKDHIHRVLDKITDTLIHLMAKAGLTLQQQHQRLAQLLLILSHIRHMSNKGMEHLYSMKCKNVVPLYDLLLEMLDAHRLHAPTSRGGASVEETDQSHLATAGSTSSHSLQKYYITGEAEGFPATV
In short: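 Agonist-mode confirmation in the presence of the ER antagonist ICI-182,780 at 10.0nM final. Breast-derived VM7Luc4E2 reporter cells were exposed to compounds for 22hr, and ERE-driven luciferase was quantified by luminescence.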

[6] = qHTS assay to identify small molecule agonists or antagonists of the thyroid stimulating hormone receptor (TSHR) signaling pathway - wild type cell line counter screen (AID 1259384; calls by dose curve)
In short: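 Counter screen in untransfected Hek293: compounds (15-point titration, triplicate) plus phosphodiesterase inhibitor Ro20-1724 added after 18 h plating; 30 min RT. Intracellular cAMP via competitive d2/cryptate immunoassay, 1 h incubation.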

[7] = biological target: Thyrotropin receptor (Homo sapiens) (UniProt P16473); test: qHTS assay to identify small molecule antagonists of the thyroid stimulating hormone receptor (TSHR) signaling pathway (AID 1259385; calls by dose curve; further: nearly all actives have a fitted effect of over 20% in size)
Thyrotropin receptor (Homo sapiens), sequence (P16473 whole entry, looked up): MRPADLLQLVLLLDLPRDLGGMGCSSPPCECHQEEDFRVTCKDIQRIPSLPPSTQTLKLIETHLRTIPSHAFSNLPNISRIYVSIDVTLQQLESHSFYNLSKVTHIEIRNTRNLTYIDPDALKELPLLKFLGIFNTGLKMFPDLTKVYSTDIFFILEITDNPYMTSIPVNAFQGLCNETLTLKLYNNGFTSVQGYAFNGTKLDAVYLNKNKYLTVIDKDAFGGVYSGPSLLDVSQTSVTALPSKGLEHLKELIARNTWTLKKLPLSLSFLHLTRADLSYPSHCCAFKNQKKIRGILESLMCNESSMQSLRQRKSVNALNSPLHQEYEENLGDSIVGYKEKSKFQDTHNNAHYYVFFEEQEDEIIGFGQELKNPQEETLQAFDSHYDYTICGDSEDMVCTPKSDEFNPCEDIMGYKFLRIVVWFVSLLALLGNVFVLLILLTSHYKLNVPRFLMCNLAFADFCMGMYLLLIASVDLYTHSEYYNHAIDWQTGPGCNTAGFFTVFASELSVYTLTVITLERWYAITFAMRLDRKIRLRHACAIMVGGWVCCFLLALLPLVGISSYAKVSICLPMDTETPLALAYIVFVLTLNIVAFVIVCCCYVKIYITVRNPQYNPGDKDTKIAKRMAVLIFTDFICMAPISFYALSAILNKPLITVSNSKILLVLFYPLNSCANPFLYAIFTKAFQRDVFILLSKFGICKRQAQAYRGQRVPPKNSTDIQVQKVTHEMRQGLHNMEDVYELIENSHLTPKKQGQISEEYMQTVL
In short: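 Antagonist mode: compound-treated TSHR-expressing HEK293 cells were stimulated with 1.5 ng/mL TSH (final) in presence of Ro20-1724 for 30 min at RT. HTRF cAMP detection after 1 h; each compound tested at 15 concentrations, triplicate.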

[8] = qHTS assay to identify small molecule agonists of the estrogen receptor alpha (ER-alpha) signaling pathway in the presence of an antagonist - cell viability counter screen (AID 1259386);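 further: cells exposed to compounds for 22 h at 37 °C before the viability read; nearly all actives have a fitted effect of over 30% in size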; further: potency means the concentration at half of the fitted maximal effect; on activity change, negative = cytotoxicity: series mostly up to about 92 µM
In short: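 Cytotoxicity was measured in parallel with the ERE-luciferase agonist screen, in the same wells. The cells were VM7Luc4E2, which endogenously express ER-alpha, and treatment was with compounds plus 10.0nM ICI-182,780 for 22hr.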

[9] = qHTS assay to identify small molecule antagonists of the TGF-beta/Smad signaling pathway - cell viability counter screen (AID 1346824); further: nearly all actives have a fitted effect of over 50% in size
In short: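 Cytotoxicity counter-screen run in the same wells as the beta-lactamase Smad reporter read: CellTiter-Glo luminescence after 30 min at room temperature. HEK 293T SBE-bla cells had 5 hr compound exposure at 37 C with TGF-beta1 (0.25 ng/mL stock).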

[10] = qHTS assay to identify small molecule agonists of the TGF-beta/Smad signaling pathway - cell viability counter screen (AID 1346829); further: top concentration of the series differs between compounds; nearly all actives have a fitted effect of over 45% in size
In short: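 After overnight seating at 37 C and 5% CO2, reporter cells got compounds for 5 hr and FRET substrate for 2 hr; cell viability then came from CellTiter-Glo luminescence.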

[11] = qHTS assay to identify small molecule agonists of the TGF-beta/Smad signaling pathway (AID 1346859; active means well fitted activation curve with a large enough effect in the signal ratio in the repeat runs, not every such curve was filed as active; the % refers to the signal ratio; further: series mostly up to about 77 µM)
In short: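 Read-out: fluorescence at 460 and 530 nm (405 nm excitation) after a 2 hr room-temperature incubation with beta-lactamase FRET substrate. SBE-bla HEK 293T cells had been treated with test compounds for 5 hr at 37 C.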

[12] = biological target: Thyrotropin-releasing hormone receptor (Homo sapiens) (UniProt P34981); test: qHTS assay to identify small molecule antagonists of the thyrotropin-releasing hormone receptor (TRHR) signaling pathway (AID 1346877; active means well fitted inhibition curve with a large enough effect in the repeat runs, not every such curve was filed as active; further: series mostly up to about 51 µM)
Thyrotropin-releasing hormone receptor (Homo sapiens), sequence (P34981 whole entry, looked up): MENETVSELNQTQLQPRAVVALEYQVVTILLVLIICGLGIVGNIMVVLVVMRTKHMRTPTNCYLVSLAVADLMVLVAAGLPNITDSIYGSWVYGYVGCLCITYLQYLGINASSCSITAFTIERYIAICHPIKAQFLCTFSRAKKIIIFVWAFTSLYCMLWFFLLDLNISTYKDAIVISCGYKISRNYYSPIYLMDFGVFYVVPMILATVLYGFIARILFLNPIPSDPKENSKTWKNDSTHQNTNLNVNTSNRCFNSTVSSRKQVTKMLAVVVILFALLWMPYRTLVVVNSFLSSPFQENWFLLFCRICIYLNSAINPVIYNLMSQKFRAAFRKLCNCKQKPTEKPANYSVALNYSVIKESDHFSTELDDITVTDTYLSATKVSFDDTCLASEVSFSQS
In short: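 Antagonism is measured as suppression of the calcium response to 1 nM TRH in TRHR-HEK293 cells that have been dye-loaded for 2 h at 37 °C after overnight plating. Each compound is tested at 15 concentrations in triplicate.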

[13] = biological target: Thyrotropin-releasing hormone receptor (Homo sapiens) (UniProt P34981); test: qHTS assay to identify small molecule agonists of the thyrotropin-releasing hormone receptor (TRHR) signaling pathway (AID 1346891; calls by dose curve;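 further: HEK293 cells expressing TRHR with calcium dye readout; series mostly up to about 58 µM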)
In short: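 HEK293/TRHR cells, 1500 per well, 18 h 37 °C; Ca dye 2 h 37 °C; pin-tool compound addition (agonist mode); kinetic fluorescence 3 min, 1 s reads; 15 concentrations, triplicate.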

[14] = Human pregnane X receptor (PXR) small molecule agonists, qHTS cell viability counter screen (AID 1346977); further: nearly all actives have a fitted effect of over 50% in size; further: potency means the concentration at half of the fitted maximal effect
In short: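 Fluorescence read-out (CellTiter-Fluor) of viability in PXR-Luc HepG2 cells, multiplexed with the luciferase agonist read. Compounds in DMSO added after 5hr plating; 24hr total exposure at 37C, 5% CO2.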

[15] = Caspase-3/7 induction in HepG2 cells by small molecules, qHTS assay (AID 1346978); further: nearly all actives have a fitted effect of over 15% in size; further: potency means the concentration at half of the fitted maximal effect
In short: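 Caspase-3/7 induction was measured by Caspase-Glo 3/7 luminescence (30 min, room temperature) after a 17 hr compound exposure of wild-type HepG2 cells seeded at 2,000 per well and pre-incubated 5 hr.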

[16] = biological target: Progesterone receptor (Homo sapiens) (UniProt P06401); test: qHTS assay to identify small molecule agonists of the progesterone receptor (PR) signaling pathway (AID 1346784; calls by dose curve; further: nearly all actives have a fitted effect of over 30% in size)
Progesterone receptor (Homo sapiens), sequence (P06401 whole entry, looked up): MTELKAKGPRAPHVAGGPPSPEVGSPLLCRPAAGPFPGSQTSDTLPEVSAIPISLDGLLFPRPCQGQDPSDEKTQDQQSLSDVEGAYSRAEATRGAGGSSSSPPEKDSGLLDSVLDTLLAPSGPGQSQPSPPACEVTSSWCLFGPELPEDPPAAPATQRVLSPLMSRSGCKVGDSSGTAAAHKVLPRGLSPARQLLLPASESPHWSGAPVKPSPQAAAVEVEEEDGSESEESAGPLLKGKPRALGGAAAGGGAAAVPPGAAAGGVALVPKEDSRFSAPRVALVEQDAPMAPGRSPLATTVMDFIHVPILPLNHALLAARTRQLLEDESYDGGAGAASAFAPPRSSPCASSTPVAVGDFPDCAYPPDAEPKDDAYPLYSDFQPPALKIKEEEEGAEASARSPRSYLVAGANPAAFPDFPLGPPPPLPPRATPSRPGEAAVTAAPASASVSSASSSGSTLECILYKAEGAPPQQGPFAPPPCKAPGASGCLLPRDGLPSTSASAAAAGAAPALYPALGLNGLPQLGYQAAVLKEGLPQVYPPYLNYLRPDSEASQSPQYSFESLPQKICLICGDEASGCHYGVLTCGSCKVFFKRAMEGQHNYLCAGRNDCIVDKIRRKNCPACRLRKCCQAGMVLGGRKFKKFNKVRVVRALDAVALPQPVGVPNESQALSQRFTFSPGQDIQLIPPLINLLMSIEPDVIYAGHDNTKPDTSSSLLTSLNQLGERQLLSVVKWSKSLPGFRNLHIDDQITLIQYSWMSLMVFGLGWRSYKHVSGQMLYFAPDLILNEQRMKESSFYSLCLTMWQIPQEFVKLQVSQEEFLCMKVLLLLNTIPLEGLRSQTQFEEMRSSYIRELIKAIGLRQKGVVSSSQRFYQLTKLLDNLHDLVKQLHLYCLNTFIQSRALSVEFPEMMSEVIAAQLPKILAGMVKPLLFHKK
In short: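 HEK 293T PR-UAS-bla reporter cells, 2% charcoal-stripped FBS; 6 hr settle at 37C/5% CO2, compound (DMSO) 16 hr, LiveBLAzer B/G FRET substrate 2 hr RT, fluorescence intensity read.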

[17] = biological target: Progesterone receptor (Homo sapiens) (UniProt P06401); test: qHTS assay to identify small molecule antagonists of the progesterone receptor (PR) signaling pathway (AID 1346795; active means well fitted inhibition curve with a large enough effect in the signal ratio in the repeat runs, not every such curve was filed as active; the % refers to the signal ratio; further: potency means the concentration at half of the fitted maximal effect)
In short: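 Beta-lactamase reporter, HEK293T PR-UAS-bla line; 2% charcoal-stripped FBS; 6 hr pre-incubation, 37C/5% CO2. Compound + R5020 1 nM final, 16 hr. LiveBLAzer B/G FRET substrate, 2 hr RT; fluorescence intensity read.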

[18] = qHTS assay to identify small molecule antagonists of the progesterone receptor (PR) signaling pathway - cell viability counter screen (AID 1346798); further: series mostly up to about 92 µM; nearly all actives have a fitted effect of over 50% in size
In short: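 Luminescence readout (CellTiter-Glo, 30 min, RT) of viability in PR-UAS-bla HEK293T cells exposed to compound and R5020 agonist for 16 hr at 37C, 5% CO2; run in the same wells as the beta-lactamase reporter read.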

[19] = qHTS assay to identify small molecule agonists of the progesterone receptor (PR) signaling pathway - cell viability counter screen (AID 1346799; calls by dose curve; further: nearly all actives have a fitted effect of over 45% in size)
In short: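 HEK293T PR-UAS-bla, 3,000 cells/well, 2% charcoal-stripped FBS; 6 h settle, compound 16 h at 37C/5% CO2; LiveBLAzer 2 h RT, then CellTiter-Glo 30 min RT, luminescence read.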
On the % scale 0 is the no-effect control and ±100 the full control effect.

CC1=C(/C=C/C(C)=C/C=C/C(C)=C/C(=O)Nc2ccc(O)cc2)C(C)(C)CCC1
inactive: Potency [5] | outcome [6] | Potency [7] | Potency [9] | Potency [10] | Potency [11] | Potency [12] | Potency [13]
8.85 µM (active) and inactive: Potency [3]
active: Potency [1] 49.8 µM and 23.7 µM | Potency [2] 62.7 µM and 26.6 µM | Potency [4] 70.3 µM | Potency [8] 31.4 µM and 13.3 µM | Potency [14] 49.8 µM and 26.6 µM | Potency [15] 70.3 µM and 29.8 µM

O=C=NCc1cccc(CN=C=O)c1
inactive: activity change, negative = cytotoxicity [1] -5.15% [at 19 µM] | activity change, negative = cytotoxicity [2] 2.31% [at 19 µM] | activity change, negative = cytotoxicity [4] 13% [at 19 µM] | activation [5] 0.099% [at 19 µM] | cAMP activity change [6] -0.613% [at 18.9 µM] | activity change, negative = inhibition [7] 2.52% [at 19 µM] | activity change, negative = cytotoxicity [8] 1.12% [at 19 µM] | activation [16] -0.779% [at 19 µM] | activity change, negative = inhibition [17] 0.417% [at 18.9 µM] | activity change, negative = cytotoxicity [18] -11.8% [at 18.9 µM] | activity change, negative = cytotoxicity [19] -1.39% [at 19 µM] | viability change, negative = cytotoxic [9] -4.21% [at 15.8 µM] | activity change, negative = cytotoxicity [10] -12.3% [at 15.8 µM] | activation [11] 3.26% [at 15.8 µM] | activation [13] -0.119% [at 11.8 µM] | activity change, negative = cytotoxicity [14] 4.21% [at 19 µM] | caspase activation [15] -0.106% [at 19 µM]

CCO[Si](C)(C)OCC
inactive: Potency [1] | Potency [2] | Potency [4] | Potency [5] | outcome [6] | Potency [7] | Potency [8] | outcome [16] | Potency [17] | Potency [18] | Potency [19] | Potency [9] | Potency [10] | Potency [11] | Potency [14] | Potency [15]

CC1(C)COCN1
inactive: Potency [1] | Potency [2] | Potency [3] | Potency [4] | outcome [6] | Potency [7] | Potency [8] | outcome [16] | Potency [17] | Potency [18] | Potency [19] | Potency [9] | Potency [10] | Potency [11] | Potency [12] | Potency [13] | Potency [14] | Potency [15]

OCCC(O)CO (stereo not drawn)
inactive: Potency [1] | Potency [2] | Potency [4] | Potency [5] | outcome [6] | Potency [7] | Potency [8] | outcome [16] | Potency [17] | Potency [18] | Potency [19] | Potency [9] | Potency [10] | Potency [11] | Potency [12] | Potency [13] | Potency [14] | Potency [15]

NC(=O)c1nc(-c2cccc(-c3cc(F)ccc3OCC(F)(F)C(F)(F)F)c2)n[nH]1
inactive: Potency [1] | Potency [3] | Potency [5] | outcome [6] | Potency [9] | Potency [10] | Potency [11] | Potency [12] | Potency [13] | Potency [15]
active: Potency [2] 61.1 µM | Potency [17] 34.4 µM | Potency [14] 54.5 µM

CCC(C)c1ccccc1 (stereo not drawn)
inactive: Potency [1] | Potency [2] | Potency [3] | Potency [4] | outcome [6] | Potency [7] | outcome [16] | Potency [17] | Potency [18] | Potency [19] | Potency [9] | Potency [10] | Potency [11] | Potency [12] | Potency [14] | Potency [15]
